Measurements reported in PubChem BioAssay AID493085 (Broad Institute, 2011).
About 360 (15%) of roughly 2,400 compounds were called active. Another 5% or so got no clear call; they are omitted.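 Rule for the calls: active = falling-signal curve with half-maximal concentration at or below ten times the top tested dose; inconclusive = flat fit at 30 to 70% inhibition, or poor fit; inactive = signal rise, flat within 30%, or potency beyond limit.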 A selection follows. Results with a measured potency or affinity are listed apart.

Experiment: Tet-On RFP internal-standard readout, HSF1 screen, dose response, cell-based, NIH3T3 R4, HSE-GFP and Tet-On RFP, cherry-pick, set 3 (AID 493085);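 note: cells heat shocked 2 h at 42 °C with doxycycline to induce reporters; 0% = neutral control wells and -100% = didemnin B control at 400 nM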
Settings: NIH3T3 R4 HSE-GFP/Tet-RFP reporter, fluorescence, 48 h; series mostly up to 19.5 µM; activity change, negative = inhibition: at the top concentration

Activity change, negative = inhibition, inactive:
OC1(c2ccc(Br)cc2)CCN(Cc2cccc(Br)c2)CC1 -3.81%
Cn1ccnc1SCC(=O)N(C1CCCCC1)C1CCCCC1 -3.07%
COc1cc(C(=O)N(C)C2CCCN(Cc3ccccc3F)C2)cc(OC)c1OC (centres undefined) 3.93%
CS(=O)(=O)N(CC(=O)O)c1ccc(C23CC4CC(CC(C4)C2)C3)cc1 7.89%
O=C(CCC1CCCNC1)c1ccccc1 (centres undefined) 4.57%
CC(=O)c1cnn(-c2c(Cl)cc(Cl)cc2Cl)c1C 2.88%
CC(C)Oc1ccc(C(=O)O)cc1 -1.52%
NC(=O)c1ccsc1NC(=O)C1CCCCC1 3.52%
COC(=O)c1cccc(N2C(=O)C3CC=CCC3C2=O)c1 (centres undefined) -7.46%
COc1ccc(C(=O)Nc2ccccc2C(=O)N/N=C/c2ccc(O)c(OC)c2)cc1 -5.62%
O=C(N/N=C/c1ccc(F)cc1)c1ccc(OCc2ccccc2)cc1 -6.34%
O=C(N/N=C/c1cc([N+](=O)[O-])ccc1O)c1ccncc1 -7.98%
CCOc1cc(N2CCOCC2)c(OCC)cc1NC(=O)c1cc(-c2ccco2)nc2ccccc12 -12.4%
COC(=O)[C@H](C)NC(=O)NCCC1=CCCCC1 -2.47%
Cc1ccc(C(=O)/C=C/Nc2ccccn2)cc1 -0.009%
COC(=O)c1nn(-c2cccc(C(F)(F)F)c2)c(=O)cc1Sc1ccccn1 -0.462%
CCCCOc1ccc(C2C(=O)N(C3CCCCC3)CC(=O)N2CC2CCCO2)cc1 (centres undefined) 3.16%
CCOC(=O)c1c(C)[nH]c(C2=NNC(=Nc3cccc(Cl)c3)SC2)c1C 6.15%
CC(C)(C)N=C1NN=C(c2ccc(Cl)cc2)CS1 -0.077%
CC(C)(C)c1ccccc1NC(=O)NC1CCN(Cc2c(F)cccc2Cl)CC1 6.36%
COc1ccccc1NC1=C(Cl)C(=O)N(C2CCCCC2)C1=O -7.56%
CCOC(=O)Cc1csc(NC(=O)c2sc3nc4ccc(CC)cc4cc3c2N)n1 0.721%
O=C1c2ccccc2C(O)N1c1ccccc1 (centres undefined) -5%
Cc1ccnc(N2CCCC(C(=O)NCc3cccs3)C2)n1 (centres undefined) -3.11%
O=C(O)CCn1cc(/C=C2\NC(=S)N(c3ccccc3)C2=O)c(-c2ccc(Br)cc2)n1 -0.659%
Cc1noc(C)c1COc1ccc(C(=O)OCC(=O)Nc2c(C)n(C)n(-c3ccccc3)c2=O)cc1 -3.94%
COc1cccc(CNc2ccc(S(N)(=O)=O)cc2)c1OC -1.4%
COc1cc(/C=C/c2nc(N)nc(-c3ccccc3O)n2)cc(OC)c1OC 18.8%
CN=c1scc(-c2ccccc2F)n1/N=C/c1ccc[nH]1 -4.98%
Cc1cc(C)c(NC(=O)CSc2nnc(-c3ccncc3)n2Cc2ccco2)c(Cl)c1 -3.6%
CCOc1ccc(NCc2nnc(SCc3ccccc3Cl)n2-c2ccccc2)cc1 -11.4%
CCc1ccccc1-n1c(SCC(=O)Nc2ccc3c(c2)OCCO3)nc2[nH]ncc2c1=O -7.25%
CCCCn1c(=O)n(CC(=O)Nc2c(CC)cccc2CC)c(=O)c2c1nc(CO)n2CCC 6.15%
CCOC(=O)Cn1c(CN2CCN(c3cccc(Cl)c3)CC2)nc2c1c(=O)[nH]c(=O)n2C -12.4%
Cc1[nH]n(-c2ccccc2)c(=S)c1C=Nc1cccc([N+](=O)[O-])c1 -1.4%
CCOc1ccc(/C(O)=C2/C(=O)C(=O)N(CCCn3ccnc3)C2c2cccs2)cc1Cl (centres undefined) 1.41%
Cc1ccc(S(=O)(=O)N2CCN(C(=O)c3cccc(F)c3)CC2)cc1 -8.47%
O=C(O)c1cc(-c2cccc3ccccc23)nc2ccccc12 -4.24%
Cc1nc(NC(C)c2ccccc2)sc1C(=O)Nc1ccccc1 (centres undefined) 9.94%
CC(C)Sc1nc2sccc2c(=O)n1-c1ccccc1 11.3%
COc1cccc(C(=O)Nc2ccc(NC(=O)C3CC=CCC3C(=O)O)cc2)c1 (centres undefined) 0.016%
CC(C)CN(CC(C)C)C(=S)NC1CCCCC1 -6.14%
O=[N+]([O-])c1ccc(N2CCN(Cc3ccc4c(c3)OCO4)CC2)nc1 -8.55%
COc1ccccc1NC(=O)c1ccc([N+](=O)[O-])o1 57.8%
Cc1c(C(=O)NCc2ccc3c(c2)OCO3)sc2nc(-c3ccccc3)cn12 -10%
COc1cc(C(=O)Nc2ccccc2NC(=O)c2cc(OC)c(OC)c(OC)c2)cc(OC)c1OC 2.37%
O=C(NCc1ccc2c(c1)OCO2)c1cc2c(s1)CS(=O)(=O)C2 -6.5%
Cc1cccc(NC(=O)CN2C(=O)N/C(=C/c3cc(C)n(C(C)C)c3C)C2=O)c1 -10.4%
CCn1c(COc2ccc(C)cc2)nnc1SCC(=O)Nc1ccc2c(c1)OCCO2 -7.64%
COc1ccccc1Nc1nc(NCCCN(C)C)nc(N)c1[N+](=O)[O-] -1.84%
CCN(C(=O)Cn1c([N+](=O)[O-])cnc1C)c1ccccc1 -16.7%
CC(C)(C)c1cnnn1-c1ccc(C(=O)CCl)cc1 3.34%
CC1(C)CC(=O)C2=C(C1)N(c1ccc(F)cc1)C(=O)CC2c1ccccc1 (centres undefined) -4.86%
O=C(COC(=O)c1cnccn1)Nc1ccc(Cl)cn1 -5.03%
Cc1cc(C(=O)COC(=O)C2CC2)c(C)n1-c1ccc(F)cc1 4.63%
Cc1cc(C(=O)CSc2nnc3ccccn23)c(C)n1-c1ccccc1 0.992%
COc1ccc(C(=O)CSc2nc(C)cc(=O)[nH]2)cc1C -1.45%
CC1C=Cc2ccccc2N1C(=O)c1ccccc1 (centres undefined) -3%
O=C(OCCN1CCN(c2ncc(C(F)(F)F)cc2Cl)CC1)c1ccc(Cl)cc1 -3.94%
CCN1CCN(c2cc(C)c3cc(NC(=S)N4CCCC(C)C4)ccc3n2)CC1 (centres undefined) 6.67%
COc1cccc(CC2(CO)CCN(S(=O)(=O)c3ccc(OC)cc3OC)CC2)c1 1.79%
CC(C)CC(C(=O)Nc1cccc(O)c1)N1C(=O)c2ccccc2C1=O (centres undefined) -0.424%
COCCN(C(=O)COC(=O)/C=C/c1ccc(C(F)(F)F)cc1)c1c(N)n(Cc2ccccc2)c(=O)[nH]c1=O 4.7%
Cc1ccccc1OCC(=O)OCC(=O)c1ccc(-c2ccccc2)cc1 -2.21%
Cc1ccccc1OCC(=O)Nc1ccc([N+](=O)[O-])cc1 -3.6%
CN(Cc1ccccc1)C(=O)CCn1c(=O)oc2ccccc21 -5.05%
Cc1ccc(S(=O)(=O)NC(C)(C)CSc2nncn2N)cc1 -12.4%
CC1(C)C=C2C(=NN(c3ccccc3)C(N)=C2C#N)CO1 0.55%
Fc1ccc(-n2cc(CNCCc3ccccn3)c(-c3ccccc3Cl)n2)cc1 6.35%
O=C(CCl)Nc1ccccc1C(=O)c1ccccc1 -3.67%
O=C(CN1CCN(C(=O)c2ccccc2)CC1)Nc1ncc(Br)cc1Br -7.04%
O=C(OCc1cc(=O)n2cc(Br)ccc2n1)C1COc2ccccc2O1 (centres undefined) -10.6%
COc1ccc(CN(CCCN2CCOCC2)C(=O)Nc2cccc(Cl)c2)cc1OC 35.5%
CCOC(=O)Cc1cnc(NC(=O)c2ccccc2)s1 -10.8%
CCOC(=O)c1sc(NC(=O)Nc2ccccc2F)nc1C -5.42%
CN1CCN(c2ccc(NC(=O)c3ccc4ccccc4c3)cc2)CC1 5.25%
COc1ccc(C(C)NC(=S)NC2CCCCC2)cc1OC (centres undefined) 17%
COc1ccc(C(C(=O)NC2CCCCC2)N(C(=O)CCl)c2cccc(Cl)c2)cc1 (centres undefined) 54%
Cc1ccc(Cn2c(=N)n(CC(=O)c3ccccc3)c3ccccc32)cc1 -8.55%
CCCCSC1=C(C#N)C(c2ccccc2C)CC(=O)N1 (centres undefined) -0.422%
O=C(CCc1ccccc1)Nc1cccc([N+](=O)[O-])c1 -1.97%
Cc1nc(-c2ccc(Cl)cc2)sc1C1(C)CC(c2ccc(Cl)cc2)=NO1 (centres undefined) 5.7%
CN(C)c1nc(OCCNC(=O)COc2ccc(Cl)cc2Cl)nc(N(C)C)n1 -11.4%
Cc1cccc(C(=O)NC2CCN(C(=O)Nc3ccc(F)cc3)CC2)c1 -0.23%
C[n+]1c(/C=C/c2ccc3c(c2)OCO3)ccc2ccccc21 -0.328%
CCc1cc(C(=O)NCC(C)(C)N2CCOCC2)sc1C -5%
CCOC(=O)c1ccc(NC(=O)NS(=O)(=O)c2ccc(C)cc2)cc1 3.23%
CCOc1ccc(NC(=O)c2cccnc2C(=O)O)cc1 3.13%
N=C1C(c2nc3ccccc3[nH]2)=C(O)CN1c1ccc(CC(=O)O)cc1 13%
O=C(O)c1ccc(N2C(=O)CC(N3CCN(c4cccc(C(F)(F)F)c4)CC3)C2=O)cc1 (centres undefined) 1.6%
O=C(NNc1nc2ccccc2s1)Nc1ccccc1 -0.841%
COc1ccccc1Nc1ccc2nonc2c1[N+](=O)[O-] -4.82%
Cn1ccnc1Sc1cc(NCCCO)c([N+](=O)[O-])c2nonc12 -89.6%
COc1ccc(NC(=S)Nc2ccc(Oc3ccccc3)cc2)cc1 11.4%
Cc1cc(=O)oc2c(C)c(OC(C)C(=O)NCCCN3CCOCC3)ccc12 (centres undefined) 0.097%
Cc1c(O)ccc2c(CC(=O)N[C@@H](Cc3ccc(O)cc3)C(=O)O)cc(=O)oc12 -0.067%
Cc1cc(NC(=O)COc2coc(CN3CCN(c4ccccc4F)CC3)cc2=O)no1 -3.4%
CCOC(=O)c1cc(C#N)c(NCc2ccccc2)nc1C -8.53%
Cc1ccc(S(=O)(=O)CCC(=O)Nc2ccc(Br)cc2)cc1 -18.7%
O=C(O)c1cc(S(=O)(=O)Nc2ccc3c(c2)OCCO3)c(Cl)cc1Cl -9.48%
CCc1ccc(-c2nc(CS(=O)CC(=O)NCc3cccnc3)c(C)o2)cc1 (centres undefined) -5.61%
COc1ccc(OC)c(NC(=S)NCc2cccnc2)c1 -11%
COc1ccc(OC)c(NC(=O)CSc2nc3ccccc3cc2Cc2ccccc2)c1 2.64%
COc1ccc(N(CC(=O)NCc2ccc(F)cc2)C(=O)Cn2nnc(-c3ccc(C)o3)n2)cc1OC 3.23%
O=C(Cn1cnc2c(nnn2Cc2ccc(Cl)cc2)c1=O)N1CCCc2ccccc21 -4.06%
CCN(c1ccccc1)S(=O)(=O)c1ccc(Cl)c(C(=O)N(CC2CCCO2)C2CCS(=O)(=O)C2)c1 (centres undefined) -4.73%
O=C(O)c1csc(-c2ccccc2)n1 2.65%
Cc1cc(C(=O)CN2CCC(C)CC2)c(C)n1-c1ccccc1F 3.3%
Cc1cc(/C=C2\SC(=S)N(Cc3ccco3)C2=O)c(C)n1-c1ccccc1 -3.22%
